Bioassay records as filed in PubChem.
Measles CPE: protection of cells from measles virus | Measles virus-infected cells, CPE protection, absorbance | protection (pct of control), % at 4 µM | hit rate 1.5% among 140,000 | AID 841; in the data active means protection mostly above about 24%, no sharp cut-off; inactive means mostly below about 26%
CYP2C9 inhib: human CYP2C9 inhibition; P11712; CYP2C9 Supersomes, luciferin-H conversion, luminescence; inhibition, % at 5 µM; hit rate 20% among 96,000; AID 777;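 active means blocking of liver enzyme CYP2C9 beyond about 50% at 5 µM, limit read from the data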
Target sequence (P11712 whole entry, looked up): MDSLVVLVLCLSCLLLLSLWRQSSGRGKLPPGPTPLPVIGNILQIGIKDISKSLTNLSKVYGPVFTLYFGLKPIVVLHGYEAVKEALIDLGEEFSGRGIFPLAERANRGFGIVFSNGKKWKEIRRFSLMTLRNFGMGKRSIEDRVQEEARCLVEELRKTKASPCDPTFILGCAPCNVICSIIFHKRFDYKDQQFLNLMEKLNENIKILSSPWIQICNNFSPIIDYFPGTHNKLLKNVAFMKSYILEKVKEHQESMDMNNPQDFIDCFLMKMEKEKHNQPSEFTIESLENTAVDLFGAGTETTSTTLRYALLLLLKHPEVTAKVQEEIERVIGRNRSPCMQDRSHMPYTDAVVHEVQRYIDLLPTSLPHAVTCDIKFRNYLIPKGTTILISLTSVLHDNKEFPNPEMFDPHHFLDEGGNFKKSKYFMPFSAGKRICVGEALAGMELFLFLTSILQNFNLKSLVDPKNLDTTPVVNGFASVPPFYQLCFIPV
CYP2C9 activ: activators of human CYP2C9. hit rate 1.4% among 96,000. activation factor at 5 µM. recombinant CYP2C9, luciferin-H conversion, luminescence; active compounds read high; factor 1 = untreated enzyme, 0 = blocked;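 active means activation factor of 2 or more for CYP2C9 at a 5 µM dose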;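 further: 0 = sulfaphenazole-blocked wells and 1 = vehicle-only wells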
CYP2C19 activ: activators of human cytochrome P450 2C19; P33261; recombinant CYP2C19, luciferin-H EGE luminescence; active compounds read high; 0 = fully inhibited enzyme, 1 = untreated enzyme; activation factor at 5 µM; 96,000 tested, under 10 active;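 active means activation factor of at least 2 at 5 µM in the primary screen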;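 further: 0 = wells with 2.5 mM tranylcypromine and 1 = vehicle-only wells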
CYP2C19 inhib: human CYP2C19 inhibition; inhibition, % at 5 µM; CYP2C19 Supersomes, luciferin-H EGE luminescence, 30 min; P33261; hit rate 21% among 96,000;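 active means CYP2C19 inhibition above a set limit at 5 µM in the primary screen, cut at about 50% in these data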;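 further: plate controls were negative control wells for no effect and 2.5 mM tranylcypromine positive control for full effect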
* marks the source's active call; other numbers are inactive results; . = not tested or not shown. Sampled rows, rich in hits. Any-hit rate of the full collection: about 22%.

SMILES	Measles CPE	CYP2C9 inhib	CYP2C9 activ	CYP2C19 activ	CYP2C19 inhib
Cc1cccc(OCc2nc(C#N)c(N3CC(C)CC(C)C3)o2)c1 (configuration not stated)	7	78*	0.2	0.2	82*
CCNc1cc2oc(=O)c(CN3CCOCC3)c(C)c2cc1C	43*	-227	3.3*	0.8	22
O=C(COc1ccccc1)NCc1ccccc1	12	9	0.9	0.3	74*
COC(=O)Nc1sc(C)nc1-c1ccccc1	.	-7	1.1	1	0
CCCCn1c(-c2cc(Cl)ccc2OC)n[nH]c1=S	26	29	0.7	0.3	72*
N/C(=N\S(=O)(=O)c1cccs1)c1ccccc1	17	-47	1.5	0.1	92*
COC(=O)c1c(NC(=O)CSc2nnnn2-c2ccc3c(c2)OCO3)sc(C)c1C	14	44	0.6	1	4
NC(=O)CSc1nnc(-c2ccncc2)n1-c1ccc(Cl)cc1	5	.	.	.	.
CCNC(=O)C(C)Sc1ccc(Cl)cc1 (configuration not stated)	18	-20	1.2	0.8	17
Cc1ccc(-n2c(C)cc(/C=N/NC(=O)c3ccc(CN4CCOCC4)cc3)c2C)cc1	71*	30	0.7	1	-1
O=C(NC1CCCC1)C(c1ccc(F)cc1)N(C(=O)Cc1cccs1)c1ccc2c(c1)OCCO2 (configuration not stated)	11	0	1	1	-5
CSC1=C(C#N)C(c2ccc3c(c2)OCO3)C2=C(CCCC2=O)N1 (configuration not stated)	9	.	.	.	.
O=C1C2(c3ccccc3)CN(CCO)CC1(c1ccccc1)CN(CCO)C2	22	-12	1.1	1	1
Cc1nn(CC(=O)Nc2cc(S(=O)(=O)N(C)C)ccc2Cl)c(C)c1[N+](=O)[O-]	41*	.	.	.	.
Cc1ccc(C23CC4CC(CC(NC(=O)NC(C)(C)CO)(C4)C2)C3)cc1	5	75*	0.3	0.3	73*
COc1ccccc1NC(=O)C1=C(C)NC2=C(C(=O)CCC2)C1c1ccc2c(c1)OCO2 (configuration not stated)	15	47	0.5	0.4	63*
Cc1ccc(NC(=O)c2cccs2)cc1S(=O)(=O)Nc1cccc(Cl)c1	12	.	.	.	.
COc1ccc(NC(=O)C2CCCCN2S(=O)(=O)c2ccc(F)cc2)cc1 (configuration not stated)	2	36	0.6	0.3	68*
C=C(C)c1cccc(C(C)(C)NC(=O)NCCCn2ccnc2)c1	8	96*	0	0	98*
COC(=O)c1sc2ncccc2c1OCc1ccc(Cl)cc1	5	11	0.9	1.1	-5
COc1ccc(NS(=O)(=O)c2cc(OC)ccc2NC(=O)c2cc(C)oc2C)cc1	5	44	0.6	0.1	91*
CC(=O)NCCc1cc2ccc(C)cc2[nH]c1=O	5	2	1	1	-2
Cc1cccc(/C=C2\CCC(C3CCCC3)C2=O)c1 (configuration not stated)	11	.	.	.	.
O=c1oc2ccccc2c2c1ncn2CCN1CCOCC1	7	-14	1.1	0.5	50*
Cc1noc(NS(=O)(=O)c2ccc(NC(=O)CS(=O)(=O)c3ccccc3)cc2)c1C	4	54*	0.5	1.1	-8
SMILES	Measles CPE	CYP2C9 inhib	CYP2C9 activ	CYP2C19 activ	CYP2C19 inhib
O=C(CC1Sc2ncnn2C1=O)Nc1ccc(Br)cc1 (configuration not stated)	12	20	0.8	0.2	76*
CC(C)C(=O)Nc1ccc(C(=O)NNC(=O)c2ccco2)cc1	2	-7	1.1	1	0
O=C(Nc1ccc(Cl)c(Cl)c1)N1CCSC1c1ccco1 (configuration not stated)	.	59*	0.4	0.6	43
O=C(Nc1ccc(Cl)cc1)ON=C1CCCC1	26	.	.	.	.
CCOC(=O)c1[nH]c(COC(=O)CCCOc2ccccc2)c(C(=O)OCC)c1C	.	80*	0.2	0.6	45
O=C1NCC(COCc2ccco2)O1 (configuration not stated)	17	0	1	1.1	-6
Cc1ccc(S(=O)(=O)NC2=C(N3CCN(c4ccccc4F)CC3)C(=O)c3ccccc3C2=O)cc1	14	61*	0.4	0.6	38
CCCCCC1CC(=O)N(Cc2ccccc2)C(=O)N1 (configuration not stated)	30	-2	1	0.6	38
COc1ccc(NC(=O)C(c2ccc(OC)cc2)N(C)C(=O)CC2NC(=O)NC2=O)cc1 (configuration not stated)	1	.	.	.	.
CCOC(=O)c1c(C)[nH]c(C(=O)COC(=O)CCS(=O)(=O)c2ccc(C)cc2)c1C	6	.	.	.	.
O=C(COC(=O)c1ccccn1)NCc1ccccc1Cl	2	.	.	.	.
Cc1nn(-c2ccccn2)c2nc(-c3cccs3)cc(C(=O)NCc3ccco3)c12	5	86*	0.1	0.4	61*
O=C(C1CCC(CNS(=O)(=O)c2cccc3cccnc23)CC1)N1CCc2ccccc21 (configuration not stated)	6	12	0.9	0.2	80*
Brc1ccc2c(c1)CNc1c(ncnc1N1CCOCC1)O2	24	58*	0.4	0	98*
CCSc1c(-c2ccccc2)nc2c(C)cccc2c1C(=O)O	8	78*	0.2	1	-1
CCOc1ccc(N2Nc3n[nH]c(N)c3N2)cc1	3	.	.	.	.
COc1ccc(N(CC(=O)N2CCCCC2)S(=O)(=O)c2ccccc2)c(OC)c1	8	49	0.5	0.5	53*
COc1ccc(OC)c(NC2c3ccccc3C(=O)N2c2cccnc2)c1 (configuration not stated)	4	67*	0.3	0.4	57*
COc1ccc(Nc2ccc(Cl)cc2)c(C(=O)O)c1	8	.	.	.	.
O=C(c1cncc(Br)c1)N1CCCc2ccccc21	11	40	0.6	0.4	62*
